Rows were chosen to be rich in hits. Some 6.5% of all compounds tested hit in one or more screens of this group.
NADH coupling: inhibition of NAD/NADH coupling enzymes, library profiling. coupled PK/LDH NADH assays, four targets. IC50, µM (titrated, usually from 10 µM). actives 0.02% (n = 65,000);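 active = single-dose screening hits from any of four coupled enzyme assays that gave an IC50 when retested across doses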;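 note: the DPM-DC format reads NADH fluorescence rather than 340 nm absorbance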
Spn PMK inh: inhibitors of Streptococcus pneumoniae phosphomevalonate kinase; inhibition, % at 10 µM; actives 0.49% (n = 65,000); purified PMK, PK/LDH-coupled NADH absorbance 340 nm; AID 539;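 active = top-ranked compounds by inhibition in the single 10 µM screen, taking a fixed number of the strongest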
Spn MK inh: inhibitors of Streptococcus pneumoniae mevalonate kinase | actives 0.48% (n = 65,000) | inhibition, % at 10 µM | purified MK, PK/LDH-coupled NADH absorbance 340 nm;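 active = ranked among the strongest by inhibition in the single 10 µM screen, a fixed top-ranked set picked for dose follow-up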
Fluor 339 460: intrinsic fluorescence of library compounds, ex339/em460 – biochemical, MLSMR library, data from DPM-DC assay, artefact control, profiling panel | compound autofluorescence, ex339/em460 nm, NADH buffer; stronger effect = higher value; 1 = no-compound wells, NADH background | fluorescence fold increase at 10 µM | actives 5.5% (n = 65,000) | AID 709;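 active = at 10 µM, mean starting fluorescence two-fold or more over control wells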;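 note: signal is the first read of a kinetic run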
Spn DPM-DC inh: inhibitors of Streptococcus pneumoniae diphosphomevalonate decarboxylase | purified DPM-DC, PK/LDH coupled NADH fluorescence | calls only at 10 µM | actives 0.49% (n = 65,000);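 active = the 320 compounds with the highest percent inhibition in the single-dose primary screen, excluding strongly autofluorescent ones, cut at about 32% in these data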;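 note: kinetic rate of NADH fluorescence loss reporting ADP formed by the decarboxylase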
Abs 340nm: compounds absorbing at 340 nm; 65,000 tested, under 10 active; fold change at 10 µM; AID 708; compound absorbance at 340 nm, fold over control;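 active = at 10 µM dose, initial 340 nm absorbance at least 2 fold that of control wells; inactive = change under 2 fold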;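 note: initial absorbance extrapolated from kinetic A340 decline of NADH oxidation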
Each line names hits and unclear results; the compound was inactive in the other large screens.

O=c1c(-c2nc3ccccc3o2)c2oc3ccccc3n2c2ccccc12	Fluor 339 460 4.96 (not shown: Spn DPM-DC inh)
CSc1ncc(Cl)c(C(=O)Nc2nnc(SC)s2)n1	Spn DPM-DC inh active
CCOC(=O)/C=C/S(=O)(=O)c1ccc(NC(C)=O)cc1	none
Cc1ccc(N2CCN(c3cc(C)nc4c5c(C)cc(C)nc5nn34)CC2)cc1	none
C/C=C(\C)CN1CCN(c2cc(C)ccc2C)CC1	none
N#Cc1nc(-c2cccs2)oc1NCc1ccco1	Fluor 339 460 2.25 (not shown: Spn DPM-DC inh)
COc1ccc(N=c2oc3cc(O)ccc3cc2C(=O)NCC2CCCO2)c(OC)c1 (stereo not given)	Fluor 339 460 3.8 (not shown: Spn DPM-DC inh)
CCCC(=O)Nc1nn(C)c2nc3c(C)cccc3cc12	none
O=C(NCc1cccs1)c1cnc2sccn2c1=O	none
CN(C)Cc1cc(CCNC(=O)c2ccc(Cl)cc2)ccc1O	none
CC1(C(=O)N(CC(=O)NC2CCCC2)C2CCCC2)CC(=O)N=C2C=CC=CN21 (stereo not given)	Fluor 339 460 3.8 (not shown: Spn DPM-DC inh)
O=C(Nc1ccc2oc(-c3ccncc3)nc2c1)c1ccccc1F	Fluor 339 460 3.71 (not shown: Spn DPM-DC inh)
CC1=C(C(=O)N2CCOCC2)C(c2ccccc2F)C2=C(CC(C)(C)CC2=O)N1 (stereo not given)	Fluor 339 460 4.8 (not shown: Spn DPM-DC inh)
Cc1ccc(-c2nn(CC(=O)NCCN3CCOCC3)c(=O)c3ccccc23)cc1	none
CC(=O)N(Cc1cccnc1)Cc1cc2ccc(C)cc2[nH]c1=O	none
O=C(Nc1ccc2oc(-c3ccc(F)cc3)nc2c1)c1ccccc1F	Fluor 339 460 3
COc1ccccc1-c1c(C)oc2c(CN3CCN(CCO)CC3)c(O)ccc2c1=O	Fluor 339 460 3.9 (not shown: Spn DPM-DC inh)
COc1ccc(OC)c(N2Cc3cc(C)c(C)cc3C2)c1	none
CCOc1ccc(C2C=C(c3ccc(C)cc3)Nc3nnnn32)cc1 (stereo not given)	none
CCCNC(=O)c1c(N)n(-c2cccc(OC)c2)c2nc3ccccc3nc12	Fluor 339 460 3.82 (not shown: Spn DPM-DC inh)
Nn1c(SCC(=O)Nc2cccc(F)c2)nnc1C1CCCCC1	none
O=C(Nc1ccc2oc(-c3ccccc3F)nc2c1)c1ccc2c(c1)OCCO2	Fluor 339 460 3.2
C#CCOc1ccc2c(C)cc(=O)oc2c1	Fluor 339 460 3.89 (not shown: Spn DPM-DC inh)
CC(C)Cn1nc(NC(=O)C2CCCO2)c2cc3ccccc3nc21 (stereo not given)	Fluor 339 460 2.15
O=C(Nc1c(F)c(F)c(F)c(F)c1F)NC1CCCCC1	none
COc1cc2nc(N3CCN(C(=O)C4CCCO4)CC3)nc(N)c2cc1OC (stereo not given)	Fluor 339 460 3.9 (not shown: Spn DPM-DC inh)
Cc1ccc(C2C3=C(CCCC3=O)Nc3nc(SCC(=O)NCc4ccco4)[nH]c(=O)c32)cc1 (stereo not given)	Fluor 339 460 3.6
CN(C)CCCNc1cc(Cl)c(S(=O)(=O)N2CCCCC2)cc1C(=O)O	none
O=C(O)CCn1c(-c2ccccc2)cc2c1CCCC2=O	none
O=C(c1c[nH]c2ccc(S(=O)(=O)N3CCC4(CC3)OCCO4)cc2c1=O)N1CCOCC1	Fluor 339 460 2.1 (not shown: Spn DPM-DC inh)
Brc1c(CSc2nncn2-c2ccccc2)nc2ncccn12	Fluor 339 460 3.96 (not shown: Spn DPM-DC inh)
CCOc1ccc2[nH]c(=O)c(C(c3nnnn3CC3CCCO3)N3CCc4ccccc4C3)cc2c1 (stereo not given)	Spn PMK inh 28
O=C(O)CCC(=O)N1CCc2cc(S(=O)(=O)N3CCC(Cc4ccccc4)CC3)ccc21	none
O=C(CSc1nc(-c2ccccc2)cs1)N1CCN(C(=O)c2ccco2)CC1	Spn PMK inh 29
CC1(C(=O)N(c2ccccc2)C(C(=O)NC2CCCC2)c2ccccn2)CC(=O)N=C2C=CC=CN21 (stereo not given)	Fluor 339 460 4.7 (not shown: Spn DPM-DC inh)
CCN1CC=C2C(C#N)=C(N)C(C#N)(C#N)C(c3cc(Cl)ccc3Cl)C2C1 (stereo not given)	Fluor 339 460 2.9
CCc1nc2ccccc2n1Cc1ccc(OC)c(OC)c1	none
Cc1ccc(-n2ncc3c(=O)n(CC#N)cnc32)cc1	none
COc1ccc(Cn2c(SCC(=O)NCc3ccco3)nc3ccsc3c2=O)cc1	none
Cc1cc(NCCN2CCOCC2)n2nc(C)c(-c3ccc(Cl)cc3)c2n1	Fluor 339 460 2.36
Nc1c(C(=O)NCCN2CCOCC2)c2nc3ccccc3nc2n1-c1cccc(F)c1	Fluor 339 460 5.13 (not shown: Spn DPM-DC inh)
CCOC(=O)c1ccccc1NC(=O)c1cccs1	none
O=C(c1noc2c1CCCCC2)N1CCOCC1	none
CC1(C)CC(=O)CC(=Nc2ccc(C(=O)O)cc2)C1	none
O=C(Nc1ccc(F)cc1F)c1cc2ncc(Br)cn2n1	none
COC(=O)c1cc(OC)c(OC)cc1NC(=O)c1cccnc1	none
N/C(CCN1CCOCC1)=N/O	Spn MK inh 52.0
COc1ccc(-c2cc(C(=O)N3CCOCC3)c3cc(C)ccc3n2)cc1	Fluor 339 460 3.7 (not shown: Spn DPM-DC inh)
COc1ccc(NC(=O)c2cc(-c3ccccc3OC)on2)cc1	Spn MK inh 48
COc1cc(-c2nc3ccccn3c2NCC2CCCO2)ccc1O (stereo not given)	Fluor 339 460 3.68 (not shown: Spn DPM-DC inh)
N#Cc1c(N)nc(-c2ccccc2)nc1-c1ccccc1	none
Cc1ccc(-c2nnn(CC(=O)Nc3cccc4cccnc34)n2)o1	none
COc1ccc2cc(CN(C(=O)Nc3ccccc3OC)C3CCCC3)c(=O)[nH]c2c1	none
O=C(Cc1ccccc1)Nc1ccc2oc(-c3ccncc3)nc2c1	Fluor 339 460 3.86 (not shown: Spn DPM-DC inh)
COc1cccc(-c2nc(NCC3CCCO3)c3ccccc3n2)c1O (stereo not given)	none
Cc1ccc(-c2cc(-c3ccc(C)o3)nc(N)c2C#N)cc1	Fluor 339 460 3.8 (not shown: Spn DPM-DC inh)
Nc1nc(N)c2nc(-c3ccccc3)c(N)nc2n1	Fluor 339 460 2.46 (not shown: Spn DPM-DC inh)
O=C1c2ccccc2C(=O)N1CCCc1nc2ccccc2c(=O)n1-c1cccnc1	none
O=C(NC1=NCCS1)c1nc(-c2ccccc2)n(-c2ccccc2)n1	none
COc1cc(NC(=O)CSc2nnc(C)s2)cc(OC)c1	none
CS(=O)(=O)c1sc2nc(-c3cccs3)cc(-c3ccccc3)c2c1N	Fluor 339 460 3.77
Nc1c(C(=O)NC2CCCCC2)nsc1C(=O)OCC(=O)NC1CCCCC1	Fluor 339 460 3.1
Cc1noc(C)c1CSc1nnc(-c2ccccc2F)n1CCc1ccccc1	none
COc1ccc(C2C(C#N)=C(C)NC3=C2C(=O)CC(C)(C)C3)c(OC)c1 (stereo not given)	none (not shown: Spn DPM-DC inh)
c1csc(-c2cnc3n2CCCC3)c1	none
Cc1coc2c(C)c3oc(=O)c4c(c3cc12)CCCC4	none
COc1cc2cc(CN(C(=O)NC3CCCCC3)C3CCCC3)c(=O)[nH]c2cc1OC	Fluor 339 460 3.9 (not shown: Spn DPM-DC inh)
CCC(=O)N1CCc2cc(S(=O)(=O)NC(CC(C)C)C(=O)N3CCc4ccccc43)ccc21 (stereo not given)	none

Compound activity: PubChem, SRMLSC
